# Measured values taken from PubChem BioAssay (Tox21).
# Inconclusive results are not listed. Entries that show only a call come without a potency. Active and inactive are the calls of the source. Unless noted, calls follow the shape of the full dose curve.
# Tested on: not listed separately
# Assay: cAMP Responsive Elements (CRE) small molecule agonists, cell-based qHTS assay (AID 1963590)
# Details: CRE-bla HEK293T, beta-lactamase FRET ratio, 3 h; series mostly up to 92.4 µM
# Method in brief: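 FRET-based beta-lactamase readout (LiveBLAzer B/G, 2 h RT) quantified CRE activation in HEK 293T CRE-bla cells after 3 h treatment with DMSO-dissolved compounds.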
row,SMILES,Potency
1,CO[C@@H]1[C@@H](OC)[C@H](C)[C@@](O)(CC(=O)O)O[C@H]1[C@H](C)[C@H]1O[C@@]2(CC[C@@](C)([C@H]3CC[C@@](C)([C@@H]4O[C@@H]([C@H]5O[C@](C)(O)[C@H](C)C[C@@H]5C)C[C@@H]4OC4C[C@H](OC)[C@@H](OC)[C@H](C)O4)O3)O2)C[C@H](O)[C@H]1C (some centres not stated),inactive
2,c1ccc2sc(SN3CCOCC3)nc2c1,inactive
3,O=C(O)Cc1ccc(Cl)cc1Cl,inactive
4,Cc1ccc([N+](=O)[O-])c(N)c1,inactive
5,CCN(CC)c1ccc2c(-c3ccccc3C(=O)O)c3ccc(=[N+](CC)CC)cc-3oc2c1,inactive
6,CCC(Cl)CCC(Cl)C(Cl)CC(Cl)C(Cl)C(Cl)CCl (configuration not stated),inactive
7,CCOc1ccc(NC(C)=O)cc1N,inactive
8,OC[C@H]1O[C@@H](OCCc2ccc(O)cc2)[C@H](O)[C@@H](O)[C@@H]1O,inactive
9,CC(C)c1cccc(C(C)C)c1NC(=O)NS(=O)(=O)c1cc(C(C)(C)O)co1,inactive
10,CCc1oc2ccccc2c1C(=O)c1cc(I)c(O)c(I)c1,inactive
11,C=C[Si]1(C)O[Si](C)(C=C)O[Si](C)(C=C)O[Si](C)(C=C)O1 (configuration not stated),inactive
12,CC1=CCC(C(C)C)C=C1 (configuration not stated),inactive
13,Oc1ccc(N=Nc2ccccc2)cc1,inactive
14,Cc1ccc(Cl)cc1N,inactive
15,CC[C@]12CCCN3CCc4c(n(c5ccccc45)C(=O)C1)[C@@H]32,inactive
16,c1ccc2occc2c1,inactive
17,C=CCCCCCC,inactive
18,CCN(CCC#N)c1ccc(N=Nc2c(Cl)cc([N+](=O)[O-])cc2Cl)cc1,inactive
19,CCCCCC[C@@H](O)C/C=C\CCCCCCCC(=O)OC,inactive
20,N=C(N)N,inactive
21,NCCN1CCOCC1,inactive
22,O=C(O)C(=O)Cc1ccccc1,inactive
23,NCCc1cnc[nH]1,inactive
24,CC/C=C1/OC(=O)c2ccccc21,inactive
25,OCCN1CCN(CCO)CC1,inactive
26,CC/C=C\CCCCCO,inactive
27,c1ccc(-c2nc3ccccc3[nH]2)cc1,inactive
28,CC(=O)Nc1cccc(N)c1,inactive
29,COc1ccc(C2CNC(=O)C2)cc1OC1CCCC1 (configuration not stated),inactive

# Tested on: not listed separately
# Assay: cAMP Responsive Elements (CRE) small molecule antagonists, cell-based qHTS assay (AID 1963591; active = well fitted inhibition curve with a large enough effect in the signal ratio in the repeat runs, not every such curve was filed as active; the % refers to the signal ratio; also: potency is read from the fitted curve at half-maximal effect)
# Details: CRE-bla HEK293T, beta-lactamase FRET ratio; series mostly up to 92.4 µM
# Method in brief: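 qHTS in CRE-bla HEK 293T cells: compound in DMSO, then 0.25 uM NKH477 (final), 3 h at 37 °C/5% CO2; beta-lactamase FRET read-out after 2 h substrate incubation.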
row,SMILES,Potency
1,O=Cc1ccc(O)c(O)c1O,inactive
2,c1ccc2sc(SN3CCOCC3)nc2c1,inactive
3,O=C(O)Cc1ccc(Cl)cc1Cl,inactive
4,Cc1ccc([N+](=O)[O-])c(N)c1,inactive
5,CCN(CC)c1ccc2c(-c3ccccc3C(=O)O)c3ccc(=[N+](CC)CC)cc-3oc2c1,inactive
6,CCCCCCCCCC(C)C=O (configuration not stated),inactive
7,CCC(Cl)CCC(Cl)C(Cl)CC(Cl)C(Cl)C(Cl)CCl (configuration not stated),inactive
8,CCOc1ccc(NC(C)=O)cc1N,inactive
9,OC[C@H]1O[C@@H](OCCc2ccc(O)cc2)[C@H](O)[C@@H](O)[C@@H]1O,inactive
10,CC(C)c1cccc(C(C)C)c1NC(=O)NS(=O)(=O)c1cc(C(C)(C)O)co1,inactive
11,CCc1oc2ccccc2c1C(=O)c1cc(I)c(O)c(I)c1,inactive
12,C=C[Si]1(C)O[Si](C)(C=C)O[Si](C)(C=C)O[Si](C)(C=C)O1 (configuration not stated),inactive
13,CC1=CCC(C(C)C)C=C1 (configuration not stated),inactive
14,Oc1ccc(N=Nc2ccccc2)cc1,inactive
15,Cc1ccc(Cl)cc1N,inactive
16,Cc1cc(-c2ccc(N=Nc3cc(S(=O)(=O)O)c4ccccc4c3N)c(C)c2)ccc1N=Nc1cc(S(=O)(=O)O)c2ccccc2c1N,inactive

row,SMILES,Potency
1,CC[C@]12CCCN3CCc4c(n(c5ccccc45)C(=O)C1)[C@@H]32,inactive
2,c1ccc2occc2c1,inactive
3,C=CCCCCCC,inactive
4,COC(=O)/C=C(\C)CCC=C(C)C,inactive
5,CCCCCC[C@@H](O)C/C=C\CCCCCCCC(=O)OC,inactive
6,N=C(N)N,inactive
7,NCCN1CCOCC1,inactive
8,O=C(c1ccccc1)c1cc(Cl)ccc1O,41.1 µM (active)
9,O=C(O)C(=O)Cc1ccccc1,inactive
10,CC/C=C1/OC(=O)c2ccccc21,inactive
11,COC(=O)CCCCCCCC(=O)OC,inactive
12,OCCN1CCN(CCO)CC1,inactive
13,CC/C=C\CCCCCO,inactive
14,c1ccc(-c2nc3ccccc3[nH]2)cc1,inactive
15,CC(=O)Nc1cccc(N)c1,inactive
16,COc1ccc(C2CNC(=O)C2)cc1OC1CCCC1 (configuration not stated),inactive

# Molecular target: Beta-2 adrenergic receptor (Homo sapiens) (UniProt P07550)
# Sequence (P07550 whole entry, looked up): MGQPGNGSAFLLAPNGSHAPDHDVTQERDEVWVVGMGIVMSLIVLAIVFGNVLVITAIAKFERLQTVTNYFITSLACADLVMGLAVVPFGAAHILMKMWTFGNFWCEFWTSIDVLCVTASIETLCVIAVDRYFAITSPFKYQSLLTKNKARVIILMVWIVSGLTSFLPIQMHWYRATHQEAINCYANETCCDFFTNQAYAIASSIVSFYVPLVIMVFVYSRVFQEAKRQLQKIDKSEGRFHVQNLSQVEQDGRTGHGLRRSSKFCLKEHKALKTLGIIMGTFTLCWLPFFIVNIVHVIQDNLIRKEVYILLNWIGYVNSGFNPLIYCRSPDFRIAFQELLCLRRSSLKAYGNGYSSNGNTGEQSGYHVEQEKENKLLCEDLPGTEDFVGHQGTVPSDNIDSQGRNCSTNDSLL
# Assay: Adrenergic beta2 receptor (ADRB2) small molecule antagonists, cell-based qHTS assay (AID 1963592); also: nearly all actives have a fitted effect of over 50% in size
# Details: CHO-ADRB2 cells, isoproterenol-stimulated cAMP HTRF ratio, 0.5 h; series mostly up to 92.4 µM
# Method in brief: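 Cells (CHO, stable ADRB2 overexpression) incubated 18-20hr at 37C; compounds added from DMSO; agonist mix (1nM isoproterenol, 100uM IBMX, 25uM Ro-20-1724) added; 0.5hr RT; d2-cAMP and anti-cAMP-cryptate added; 1hr RT; 665/615 nm read.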
row,SMILES,Potency
1,CO[C@@H]1[C@@H](OC)[C@H](C)[C@@](O)(CC(=O)O)O[C@H]1[C@H](C)[C@H]1O[C@@]2(CC[C@@](C)([C@H]3CC[C@@](C)([C@@H]4O[C@@H]([C@H]5O[C@](C)(O)[C@H](C)C[C@@H]5C)C[C@@H]4OC4C[C@H](OC)[C@@H](OC)[C@H](C)O4)O3)O2)C[C@H](O)[C@H]1C (some centres not stated),inactive
2,O=Cc1ccc(O)c(O)c1O,inactive
3,c1ccc2sc(SN3CCOCC3)nc2c1,inactive
4,O=C(O)Cc1ccc(Cl)cc1Cl,inactive
5,Cc1ccc([N+](=O)[O-])c(N)c1,inactive
6,CCCCCCCCCC(C)C=O (configuration not stated),inactive
7,CCC(Cl)CCC(Cl)C(Cl)CC(Cl)C(Cl)C(Cl)CCl (configuration not stated),inactive
8,CCOc1ccc(NC(C)=O)cc1N,inactive
9,OC[C@H]1O[C@@H](OCCc2ccc(O)cc2)[C@H](O)[C@@H](O)[C@@H]1O,inactive
10,CCc1ccc2c(c1)C(=O)c1ccccc1C2=O,inactive
11,CC(C)c1cccc(C(C)C)c1NC(=O)NS(=O)(=O)c1cc(C(C)(C)O)co1,inactive
12,[Cl][Au]([Cl])[Cl],inactive
13,CCc1oc2ccccc2c1C(=O)c1cc(I)c(O)c(I)c1,inactive
14,C=C[Si]1(C)O[Si](C)(C=C)O[Si](C)(C=C)O[Si](C)(C=C)O1 (configuration not stated),inactive
15,CC1=CCC(C(C)C)C=C1 (configuration not stated),inactive
16,Cc1ccc(Cl)cc1N,inactive
17,Oc1ccc(Cc2ccccc2)cc1,inactive
18,Cc1cc(-c2ccc(N=Nc3cc(S(=O)(=O)O)c4ccccc4c3N)c(C)c2)ccc1N=Nc1cc(S(=O)(=O)O)c2ccccc2c1N,inactive

row,SMILES,Potency
1,C=CCCCCCC,inactive
2,COC(=O)/C=C(\C)CCC=C(C)C,inactive
3,CCN(CCC#N)c1ccc(N=Nc2c(Cl)cc([N+](=O)[O-])cc2Cl)cc1,inactive
4,CCCCCC[C@@H](O)C/C=C\CCCCCCCC(=O)OC,inactive
5,N=C(N)N,inactive
6,NCCN1CCOCC1,inactive
7,O=C(c1ccccc1)c1cc(Cl)ccc1O,inactive
8,O=C(O)C(=O)Cc1ccccc1,inactive
9,NCCc1cnc[nH]1,inactive
10,CC/C=C1/OC(=O)c2ccccc21,inactive
11,O=C1c2ccccc2C(=O)c2c(Cl)cccc21,inactive
12,COC(=O)CCCCCCCC(=O)OC,inactive
13,OCCN1CCN(CCO)CC1,inactive
14,CC/C=C\CCCCCO,inactive
15,O=C(NOCC1CC1)c1ccc(F)c(F)c1Nc1ccc(I)cc1Cl,inactive
16,c1ccc(-c2nc3ccccc3[nH]2)cc1,inactive
17,CC(=O)Nc1cccc(N)c1,inactive
18,COc1ccc(C2CNC(=O)C2)cc1OC1CCCC1 (configuration not stated),inactive
